Data on 19 compounds can be found in PubChem BioAssay (NCATS).

“And” between values parts separate entries of the source, which are not always exact repeats. Identical values can stand only once. Results filed as inconclusive are left out. The source holds several records for some structures; these can differ, active in one and inactive in another. Values without a mark were called inactive. The source made the active and inactive calls. The call rests on the fitted dose curve; in most records, active means well fitted inhibition curve with a large enough effect; inconclusive means small, poorly fitted or top-dose-only effect; inactive means flat fitted curve, though single readings scatter.

A short description of test [1]: Drug repurposing screens with cells derived from glioblastoma tumor samples (AID 1345199). Further: nearly all actives have a fitted effect of over 40% in size. As to conditions: GBM patient neurospheres viability, ATP luminescence, 48 h. The gist of the method: (§1)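 Four patient lines of CD133+ GBM neurospheres were screened at several concentrations; hits were retested in those lines plus three slower-growing GBM lines, using 48-hour treatment and ATP-based viability.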

For another test, the system named is astro (control astrocytes). The description is as above. As to conditions: viability, ATP luminescence, 48 h; series mostly up to 45.9 µM. The gist of the method: as §1
[2] abbreviates: at 45.9 µM (top of the series), tumour line B.
Setting [3] is: at 45.9 µM (top of the series), tumour line D.
[4] abbreviates: at 46 µM (top of the series), tumour line A.
The mark [5] stands for this setting: at 46.1 µM (top of the series), tumour line C.
The mark [6] stands for this setting: at 99.2 µM (top of the series), tumour line C.
The mark [7] stands for this setting: at 108 µM (top of the series), tumour line B.
[8] abbreviates: at 108 µM (top of the series), tumour line D.
On the % scale 0 is the no-effect control and ±100 the full control effect; potency means the concentration at half of the fitted maximal effect.

For `CNC(=O)OCC[N+](C)(C)C`, the activity, negative = cell killing was -5.85% in test [1] (setting [2]), -20% in test [1] (setting [3]), -22.4% in test [1] (setting [4]) and -19.7% in test [1] (setting [5]). Moreover, the Potency entry in the test with astro was “inactive”.

On to `C[C@]12C=CC(=O)C=C1CC[C@@H]1[C@@H]2CC[C@]2(C)OC(=O)CC[C@@H]12`, for which the activity, negative = cell killing is -3.73% in test [1] (setting [2]), -7.84% in test [1] (setting [3]), -28.6% in test [1] (setting [4]) and 1.2% in test [1] (setting [5]). Also, in the test with astro, the Potency entry was “inactive”.

For the compound `CCC1C(C)=NN=C(c2ccc(OC)c(OC)c2)c2cc(OC)c(OC)cc21` (centres undefined), the figures for the activity, negative = cell killing in test [1] (setting [2]), in test [1] (setting [3]) and in test [1] (setting [5]) were -16.7%, -19% and -6.07%, respectively.

In the case of `CC(=O)Oc1ccc2c3c1O[C@H]1[C@@H](OC(C)=O)C=C[C@H]4[C@@H](C2)N(C)CC[C@@]341`, the activity, negative = cell killing in test [1] (setting [2]) is 1.1%; in test [1] (setting [3]), -2.21%; in test [1] (setting [5]) it was -13.5%; in test [1] (setting [6]) it was -29.8%; in test [1] (setting [7]), -14.9%. In addition, the Potency result in the test with astro is “inactive”.

For `CCC1(c2ccccc2)C(=O)NC(=O)N(C)C1=O` (centres undefined), the activity, negative = cell killing is -7.4% in test [1] (setting [2]), -10.2% in test [1] (setting [3]), -23% in test [1] (setting [4]) and 7.87% in test [1] (setting [5]). Moreover, the Potency result with astro is “inactive”.

Regarding `Cn1sc(Cl)cc1=O`, the activity, negative = cell killing was -15.7% in test [1] (setting [2]), -11.3% in test [1] (setting [3]), -21.6% in test [1] (setting [4]) and -21.9% in test [1] (setting [5]). The Potency entry with astro was “inactive”.

As for `CC(=O)O[C@H]1CC[C@@]2(C)C(=CC[C@@H]3[C@@H]2CC[C@]2(C)C(=O)CC[C@@H]32)C1`, the activity, negative = cell killing in test [1] (at 20 µM (top of the series), tumour line C) is -28.7%; in test [1] (at 21.2 µM (top of the series), tumour line B), -3.53%; in test [1] (at 21.2 µM (top of the series), tumour line D), -21.5%. In addition, the Potency in test [1] (tumour line A) was 7.94 µM (active). Also, in the test with astro, the Potency result was “inactive”.

Consider `CCCC(C)(COC(N)=O)COC(=O)NC1CC1` (centres undefined), for which the activity, negative = cell killing in test [1] (setting [2]) is -5.97%; in test [1] (setting [3]), -18%; in test [1] (setting [4]), -25.6%; in test [1] (setting [5]) it was -16.6%. Besides, the Potency result with astro is “inactive”.

`CC1CCC(C(C)C)C(OC(=O)c2ccccc2N)C1` (centres undefined): the activity, negative = cell killing in test [1] (setting [5]) was 13.8%. Also, the Potency in test [1] (tumour line A) was 12.6 µM (active); in test [1] (tumour line B) it was 35.5 µM (active).

Regarding `CN1[C@H]2CC[C@@H]1[C@@H](C(=O)O)[C@@H](OC(=O)c1ccccc1)C2`, the activity, negative = cell killing in test [1] (setting [2]) was -13.9%; in test [1] (setting [3]), -11.4%; in test [1] (setting [4]), -27%; in test [1] (setting [5]), -10.2%; in test [1] (setting [6]), -6.57%; in test [1] (at 108 µM (top of the series), tumour line A), -26.2%. Also, the activity, negative = cell killing in test [1] (setting [7]) was -7.59%; in test [1] (setting [8]) it was -7.94%. Further, the Potency result in the test with astro was “inactive”.

With `CC(C)CCC(=O)O[C@H]1CC[C@H]2[C@@H]3CCC4=CC(=O)CC[C@]4(C)[C@H]3CC[C@]12C`, the activity, negative = cell killing in test [1] (setting [5]) is -19.7%. The figures for the Potency in test [1] (tumour line A) and in test [1] (tumour line B) were 11.2 µM (active) and 22.4 µM (active), respectively.

Consider `C=C[C@H]1CN2CC[C@H]1C[C@H]2[C@H](OC(=O)OCC)c1ccnc2ccc(OC)cc12`, for which the activity, negative = cell killing in test [1] (setting [2]) was -6.26%; in test [1] (setting [3]), -11.2%; in test [1] (setting [5]), 18.3%. In addition, the Potency in test [1] (tumour line A) was 10 µM (active). Besides, the Potency result in the test on astro is “inactive”.

`O=C1C[C@@H]2OCC=C3CN4CC[C@]56c7ccccc7N1[C@H]5[C@H]2[C@H]3C[C@H]46` (tested in a mixture with another compound): the activity, negative = cell killing in test [1] (setting [2]) is -8.18% and -6.54%; in test [1] (setting [3]), -14.5% and -6.5%; in test [1] (setting [5]) it was 1.96% and -18.9%. Besides, in test [1] (tumour line A), the Potency was 20 µM (active). Moreover, the Potency entry in the test on astro is “inactive”.

As for `ClC1C(Cl)C(Cl)C(Cl)C(Cl)C1Cl` (centres undefined), the activity, negative = cell killing in test [1] (setting [2]) is -3.31%; in test [1] (setting [3]), -6.39%; in test [1] (setting [4]), -20.5%; in test [1] (setting [5]) it was -11%. In addition, the Potency entry in the test on astro was “inactive”.

With `O=C1C2CC=CCC2C(=O)N1SC(Cl)(Cl)Cl` (centres undefined), in test [1] (setting [5]), the activity, negative = cell killing was -4.36%. The Potency was 7.08 µM (active) in test [1] (tumour line A), 20 µM (active) in test [1] (tumour line B) and 11.2 µM (active) in test [1] (tumour line D).

As to `CCCC(=O)OC(C(Cl)(Cl)Cl)P(=O)(OC)OC` (centres undefined), the activity, negative = cell killing in test [1] (setting [2]) was -9.86%; in test [1] (setting [3]), -6.58%; in test [1] (setting [4]), -3.23%; in test [1] (setting [5]) it was 7.15%. Also, the Potency entry in the test on astro was “inactive”.

Regarding `C[C@]12CC[C@H](OS(=O)(=O)O)CC1=CC[C@@H]1[C@@H]2CC[C@]2(C)C(=O)CC[C@@H]12`, the activity, negative = cell killing in test [1] (setting [2]) was 3.89%; in test [1] (setting [3]), -2.35%; in test [1] (setting [4]), -29.4%; in test [1] (setting [5]), -15.3%. The Potency result in the test with astro is “inactive”.

`CCC(N)Cc1c[nH]c2ccccc12` (centres undefined): the activity, negative = cell killing in test [1] (setting [2]) was -19.3%; in test [1] (setting [3]), -10.1%; in test [1] (setting [5]), -22.2%; in test [1] (setting [7]), -20.5%; in test [1] (setting [8]) it was -20.7%. Moreover, the Potency in test [1] (tumour line A) is 31.6 µM (active). Besides, in the test on astro, the Potency entry was “inactive”.

In the case of `CCCCCCCCCC(=O)O[C@H]1CC[C@H]2[C@@H]3CCC4=CC(=O)CC[C@]4(C)[C@H]3CC[C@]12C`, the activity, negative = cell killing in test [1] (setting [2]) was -12.8%; in test [1] (setting [3]), -20.9%; in test [1] (setting [5]), -14.9%. Also, the Potency in test [1] (tumour line A) is 15.8 µM (active).
